Screening data deposited in PubChem BioAssay by National Center for Advancing Translational Sciences (NCATS).
Compounds with a hit are over-represented: about 8% of the library has one in this group of screens.
MCF10A rerep: A quantitative high throughput screen for small molecules that induce DNA re-replication in MCF 10a normal breast cells; MCF 10A DNA re-replication, Hoechst nuclear intensity, 48 h; Potency, µM (series often up to 46.1 µM), hits mostly activators; 350,000 compounds, 2.9% hits; AID 624296, 2012; further: nearly all actives have a fitted effect of over 50% in size
KB-3-1 tox: qHTS assay for MDR1-selective chemotherapeutics: Primary screen using the parental adenocarcinoma cell KB-3-1; AID 1347075, 2019; 400,000 compounds, 1.4% hits; KB-3-1 viability, CellTiter-Glo ATP luminescence, 72 h; Potency, µM (doses to about 46.1 µM), most hits filed as cytotoxic; further: nearly all actives have a fitted effect of over 60% in size
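KB-3-1 parental drug-naive adenocarcinoma cells in DMEM/10% FBS, incubated 72 h at 37 C with pin-transferred compounds across a concentration series. Viability by CellTiter-Glo luminescence; concentration-response curves fitted after normalization.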
SW480 rereplic: A quantitative high throughput screen for small molecules that induce DNA re-replication in SW480 colon adenocarcinoma cells | SW480 DNA re-replication, Hoechst DNA content imaging, 48 h | Potency, µM (series often up to 46.1 µM), hits mostly activators | 340,000 compounds, 1.8% hits | AID 624297, 2012; further: nearly all actives have a fitted effect of over 55% in size
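Image-based DNA-content assay: after two days of treatment, nuclei were labelled with the DNA dye Hoechst and imaged, and hits were compounds raising the count of nuclei showing high fluorescence intensity.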
KB-V1 MDR tox: qHTS assay for MDR1-selective chemotherapeutics: Primary screen using the drug-selected MDR subline cells KB-V1 | KB-V1 MDR cells viability, CellTiter-Glo, 72 h | Potency, µM (titrated, usually from 46.1 µM), hits mostly cytotoxic | 400,000 compounds, 3.4% hits; further: nearly all actives have a fitted effect of over 60% in size
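Cytotoxicity via CellTiter-Glo luminescence after 72 h compound exposure at 37 degrees C. Cells: drug-selected KB-V1 line, DMEM phenol-red free plus 10% FBS. Compounds tested at multiple concentrations; normalized data fitted to concentration-effect curves.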
HT1080-NT tox: qHTS for induction of synthetic lethality in tumor cells producing 2HG: qHTS for the HT-1080-NT fibrosarcoma cell line; HT-1080-NT fibrosarcoma viability, CellTiter-Glo ATP luminescence, 48 h; Potency, µM (highest dose often 46.1 µM), most hits filed as cytotoxic; 360,000 compounds, 1.6% hits;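 further: NT is the 2HG producing partner of a matched IDH1 knockdown line; nearly all actives have a fitted effect of over 55% in size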
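Read-out is CellTiter-Glo luminescence after 10 minutes at room temperature, following 48 hours' compound treatment of HT-1080-NT cells (750 cells/well, RPMI, 5% FBS, 37 degrees C).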
HT1080 IDH1KD tx: qHTS for induction of synthetic lethality in tumor cells producing 2HG: qHTS for the HT-1080-IDH1KD cell line | AID 686971, 2013 | Potency, µM (titrated, usually from 46.1 µM), hits mostly cytotoxic | HT-1080 IDH1 knockdown viability, ATP luminescence, 48 h | 360,000 compounds, 2% hits
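After a 2 h attachment period, IDH1KD HT-1080 cells took pin-transferred compound for 48 h at 37 °C; ATP-based luminescence after 10 min room-temperature reagent incubation reported viability.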
Numbers stand for hits; 0 = inactive; ? = inconclusive; - = no result given; [ ] = remark or other dose. The call rests on the fitted dose curve; in most records, active means well fitted curve in the direction sought with a large enough effect; inconclusive means small, poorly fitted or top-dose-only effect, or another doubt; inactive means no such curve, though single readings can be large; an effect the other way counts as inactive or inconclusive.

SMILES | MCF10A rerep | KB-3-1 tox | SW480 rereplic | KB-V1 MDR tox | HT1080-NT tox | HT1080 IDH1KD tx
CN(CC(=O)Nc1c(Cl)cccc1Cl)C(=O)c1ccccc1-c1nc2ccccc2s1 | 0 | 0 | 0 | 8.2µM | 0 | 0
O=C(NNC(=O)c1cc(Br)c(Br)s1)c1ccncc1 | 0 | 0 | 0 | 0 | 0 | 0
Cc1ccc(CNC(=O)CCCCn2c(=O)c3ccccc3n(Cc3ccc(Cl)cc3)c2=O)cc1 | - | 0 | - | 0 | - | -
Cc1c(/C=C/c2ccnc3ccccc23)ccc(N(C)C)c1C | - | ? | - | 0 | - | -
COC(=O)c1c(C)[nH]c(-c2csc(N)n2)c1C | ? | ? | 15µM | 0 | ? | ?
COCCOC(=O)C1=C(C)NC(=O)NC1c1cccc2ccccc12 (stereo not given) | 0 | 0 | 0 | 0 | 0 | 0
CC(C)(CNC(=O)c1ccc([N+](=O)[O-])c(Cl)c1)CNC(=O)c1ccc([N+](=O)[O-])c(Cl)c1 | ? | ? | ? | ? | 21µM | ?
Cc1ccc(Cn2c(=O)c3ccccc3n3c(SCC(=O)N4CCCCC4C)nnc23)cc1 (stereo not given) | 0 | 0 | 0 | 8.2µM | 0 | 0
O=C(c1ccc(Cl)c(Cl)c1)c1cc(-c2ccccn2)c(N2CCOCC2)s1 | 21µM | 0 | 0 | 4.1µM | 0 | 0
CCCNC(=O)CSc1ccc(S(=O)(=O)N(C)C2CCCCC2)cn1 | - | 0 | - | 0 | 0 | 0
CCOc1ccc(C(=O)Nc2ccc3nn(-c4ccc(OC)c(Cl)c4)nc3c2)cc1 | - | 0 | - | 0 | - | -
CC(C)NC(=O)OCc1c(COC(=O)NC(C)C)c([N+](=O)[O-])n2c1CCC2 | - | 0 | - | ? | 0 | 0
C=CCNc1nc(Cl)nc(Nc2ccc(OC)cc2)n1 | 0 | 0 | 0 | 13µM | ? | 0
Cc1ccc(NC(=O)c2c(N3CCCC3=O)c3cc(C)ccc3n2C)c(C)c1 | - | 0 | - | 0 | - | -
C(=C\c1ccccc1)/CN1CCN(C(CCc2ccccc2)c2nnnn2C2CCCC2)CC1 (stereo not given) | - | ? | - | 0 | ? | ?
O=C(Nc1ccc(F)cc1)c1ccccc1Oc1ccc(C(F)(F)F)cc1[N+](=O)[O-] | ? | 0 | - | 16.4µM | ? | ?
Cc1oc(-c2ccccc2F)nc1CS(=O)(=O)CC(=O)NCCc1ccc(Cl)cc1 | - | 0 | - | 0 | - | -
Cc1cccc(CN2CCc3c([nH]c4ccccc34)C2CC(C)C)n1 (stereo not given) | 18µM | 0 | ? | 0 | 0 | ?
Cc1oc(-c2ccc(Cl)cc2)nc1CS(=O)CC(=O)NCCN1CCCCCC1 (stereo not given) | 0 | 0 | ? | 0 | 0 | 0
CCOc1ccc(N=Nc2c(=O)[nH]n3c(=O)cc(C)[nH]c23)cc1 | 0 | 23.1µM | 0 | ? | ? | ?
COc1ccc(OCC(=O)NC2CC(=O)N(c3ccc4c(c3)OCCO4)C2)cc1 (stereo not given) | - | 0 | - | 0 | - | -
CN(C)S(=O)(=O)N1CCC(Oc2cccc(C(=O)NC3CCCCCC3)c2)CC1 | ? | 0 | 0 | 1.3µM | ? | 0
Clc1ccc(Cn2c(/C=C/c3ccco3)nc3ccccc32)cc1 | 21µM | 0 | 0 | 0 | ? | ?
C/C(=N/NC(=O)CNC(=O)/C=C/c1ccco1)c1ccc(Cl)cc1 | 0 | 0 | 0 | 0 | 0 | 0
COc1ccc(OC)c(/C=C/c2[nH]c(=O)[nH]c(=O)c2[N+](=O)[O-])c1 | 5.17µM | 0 | 0 | 0 | 0 | ?
Cc1ccc2[nH]c3c(c2c1)CCC3=O | 0 | 0 | 0 | ? | 0 | 0
CCOC(=O)c1[nH]c(C)c(C(=O)Nc2ccc(F)cc2)c1C | 0 | 0 | 0 | 0 | 0 | 0
CC(C(=O)Nc1ccccc1C(F)(F)F)n1nc(-c2ccccc2)c2c(c1=O)CCCC2 (stereo not given) | - | ? | - | 0 | - | -
